This note sets out measurements from the supplement of paper PMC12494721.

Counter-ions that a name gives are not always drawn. A number with no mark means an inactive call.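 The calls were made as follows: for the amine columns active = adjusted P below 0.05 in both replicates with a change the same way and a mean fold change under 0.8 or over 1.25; inactive = the rest.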

The first assay has as its system Klebsiella aerogenes DSM 30053. Briefly: fold change of Cadaverine concentration vs plate DMSO controls (fold change (ratio)); higher = more amine produced, active = hit call of the paper (significant change in both replicates, either direction). As to conditions: 20 µM; incubation time: 27 h, anaerobic, 37 °C. A digest of the protocol: (§1)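 Amine values are fold changes relative to DMSO-only wells on the same plate. They derive from 27 h, 37 °C anaerobic mGAM cultures of four gut bacterial strains in 80 µL wells, dosed at 20 µM final, or 50 µM final for sweeteners. Extraction of the whole culture, LC–triple-quadrupole MS in dynamic MRM mode, external calibration curves and within-batch drift correction were used, with 2 biological replicates averaged.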
Regarding `C=C[C@H]1CN2CC[C@H]1C[C@H]2[C@H](OC(=O)OCC)c1ccnc2ccc(OC)cc12` [Quinine ethyl carbonate], the “fold change of Cadaverine concentration” value was 0.993.
With `S=C(NC1CCCCC1)N1CCC(c2cnc[nH]2)CC1` [Thioperamide maleate], the “fold change of Cadaverine concentration” value is 0.987.
The same measure, in the same setting: next, `N#Cc1sc2c(=O)c3ccccc3c(=O)c=2sc1C#N`: 0.992.
Same read-out and setting: to `CC(=O)OC1CN2CCC1CC2` (centres undefined) [Aceclidine hydrochloride] belongs 1.02; to `C1=Cc2cccc3cccc1c23` [Acenaphthylene], 0.985.
Turning to `CS(=O)(=O)c1ccc(C(=O)C2C(=O)CCCC2=O)c([N+](=O)[O-])c1`, the “fold change of Cadaverine concentration” value was 1.08.
The same measure, in the same setting: next, `CCN(CC)CCOC(=O)C(O)(c1ccccc1)c1ccccc1` [Benactyzine hydrochloride]: 0.999.
As for `c1ccc2c(c1)Nc1ccccc1S2` [Phenothiazine], the “fold change of Cadaverine concentration” value was 0.973.
Turning to `CCC1(C)CC(=O)NC(=O)C1` [Bemegride], the “fold change of Cadaverine concentration” value was 0.991.
As to `CNC(=O)/C=C(\C)OP(=O)(OC)OC`, the “fold change of Cadaverine concentration” value was 0.998.
Still for that read-out and setting: to `CC[N+]1(C)CCCC(OC(=O)C(O)(c2ccccc2)c2ccccc2)C1` (centres undefined) [Pipenzolate bromide] belongs 1.01; to `CC(C)(C)c1ccc(CSc2cnn(C(C)(C)C)c(=O)c2Cl)cc1`, 1; to `CSc1nc(NC(C)C)nc(NC(C)C)n1`, 1.03.
Consider `O=C(Nc1ccc(F)cc1F)c1cccnc1Oc1cccc(C(F)(F)F)c1`, for which the “fold change of Cadaverine concentration” value is 0.993.
The same measure, in the same setting: next, `O=C(CCCN1CCC2(CC1)C(=O)NCN2c1ccccc1)c1ccc(F)cc1` [Spiperone]: 0.998; `CCOCN(C(=O)CCl)c1c(C)cccc1CC`: 1.
Still for that read-out and setting: to `ClC1C(Cl)C(Cl)C(Cl)C(Cl)C1Cl` (centres undefined) belongs 0.994; to `CCSC(C)CC1CC(=O)C(/C(CC)=N/OC/C=C/Cl)=C(O)C1` (mixture of isomers), 1.01.
Same read-out and setting: next, `O=P1(N(CCCl)CCCl)NCCCO1` (centres undefined) [Cyclophosphamide]: 0.999.
On to `CN1[C@@H]2C[C@@H](OC(=O)[C@H](CO)c3ccccc3)C[C@H]1[C@@H]1O[C@@H]12` [Scopolamine hydrochloride], for which the “fold change of Cadaverine concentration” value was 1.02.
Consider `COP(=S)(OC)SCN1C(=O)c2ccccc2C1=O`, for which the “fold change of Cadaverine concentration” value is 1.01.
With `CC(C)N(C)S(=O)(=O)NC(=O)c1cc(-n2c(=O)cc(C(F)(F)F)n(C)c2=O)c(F)cc1Cl`, the “fold change of Cadaverine concentration” value is 0.993.
Still for that read-out and setting: to `CN/C(=N/CC1CCOC1)N[N+](=O)[O-]` (centres undefined) belongs 0.999; to `CC(=O)O[C@H]1C[C@H](O[C@H]2[C@@H](O)C[C@H](O[C@H]3[C@@H](O)C[C@H](O[C@H]4CC[C@@]5(C)[C@H](CC[C@@H]6[C@@H]5C[C@@H](O)[C@]5(C)[C@@H](C7=CC(=O)OC7)CC[C@]65O)C4)O[C@@H]3C)O[C@@H]2C)O[C@H](C)[C@H]1O[C@@H]1O[C@H](CO)[C@@H](O)[C@H](O)[C@H]1O` [Lanatoside C], 0.996.
As to `NC(=O)C[S+]([O-])C(c1ccccc1)c1ccccc1` (centres undefined) [Modafinil], the “fold change of Cadaverine concentration” value is 1.
Take `CCn1cc(C(=O)O)c(=O)c2cc3c(cc21)OCO3` [Oxolinic acid]: the “fold change of Cadaverine concentration” value was 0.976.
Regarding `c1ccc2c(c1)cc1ccc3cccc4ccc2c1c34` [Benzo[a]pyrene], the “fold change of Cadaverine concentration” value is 1.
Consider `CCNC(=O)NC(=O)/C(C#N)=N/OC`, for which the “fold change of Cadaverine concentration” value is 1.02.
Still for that read-out and setting: next, `CNC(=O)Oc1ccc2c(c1)[C@]1(C)CCN(C)[C@@H]1N2C` [Eserine hemisulfate salt]: 0.975; `Oc1ccc2c3c1O[C@H]1[C@@H](O)CC[C@@]4(O)[C@@H](C2)N(CC2CCC2)CC[C@]314` [Nalbuphine hydrochloride]: 1.01.
For the compound `CON(C)C(=O)Nc1ccc(Cl)c(Cl)c1`, the “fold change of Cadaverine concentration” value is 1.
The same measure, in the same setting: to `C=CC(N)=O` [Acrylamide] belongs 0.972; to `Nc1ccncc1` [Dalfampridine], 1; to `CC(=O)O[C@H]1C[C@@H]2CC[C@@H]3[C@H](CC[C@@]4(C)[C@H]3C[C@H]([N+]3(C)CCCCC3)[C@@H]4OC(C)=O)[C@@]2(C)C[C@@H]1[N+]1(C)CCCCC1` [Pancuronium bromide], 1.03.
For `CC(C)(C)C(O)(CCc1ccc(Cl)cc1)Cn1cncn1` (centres undefined), the “fold change of Cadaverine concentration” value is 1.03.
On the same count and under the same terms, to `CCNC1(c2cccs2)CCCCC1=O` (centres undefined) [Tiletamine hydrochloride] belongs 1.01.
The same measure, in the same setting: to `COc1ccc(OC)c(C(O)C(C)N)c1` (centres undefined) [Methoxamine hydrochloride] belongs 0.988.

Another assay concerns Ruminococcus gnavus DSM 108212. Briefly: fold change of 2-Phenylethylamine concentration vs plate DMSO controls (fold change (ratio)); higher = more amine produced, active = hit call of the paper (significant change in both replicates, either direction). The settings on record: 20 µM; incubation time: 27 h, anaerobic, 37 °C. In a few lines: as §1
For the compound `C=C[C@H]1CN2CC[C@H]1C[C@H]2[C@H](OC(=O)OCC)c1ccnc2ccc(OC)cc12` [Quinine ethyl carbonate], the “fold change of 2-Phenylethylamine concentration” value is 1.03.
Still for that read-out and setting: next, `S=C(NC1CCCCC1)N1CCC(c2cnc[nH]2)CC1` [Thioperamide maleate]: 1.01; `N#Cc1sc2c(=O)c3ccccc3c(=O)c=2sc1C#N`: 0.827; `CC(=O)OC1CN2CCC1CC2` (centres undefined) [Aceclidine hydrochloride]: 1.01.
`C1=Cc2cccc3cccc1c23` [Acenaphthylene]: the “fold change of 2-Phenylethylamine concentration” value was 0.996.
`CS(=O)(=O)c1ccc(C(=O)C2C(=O)CCCC2=O)c([N+](=O)[O-])c1`: the “fold change of 2-Phenylethylamine concentration” value was 0.999.
Still for that read-out and setting: to `CCN(CC)CCOC(=O)C(O)(c1ccccc1)c1ccccc1` [Benactyzine hydrochloride] belongs 1.07; to `c1ccc2c(c1)Nc1ccccc1S2` [Phenothiazine], 0.974; to `CCC1(C)CC(=O)NC(=O)C1` [Bemegride], 1.03.
With `CNC(=O)/C=C(\C)OP(=O)(OC)OC`, the “fold change of 2-Phenylethylamine concentration” value is 1.06.
Still for that read-out and setting: to `CC[N+]1(C)CCCC(OC(=O)C(O)(c2ccccc2)c2ccccc2)C1` (centres undefined) [Pipenzolate bromide] belongs 0.926; to `CC(C)(C)c1ccc(CSc2cnn(C(C)(C)C)c(=O)c2Cl)cc1`, 0.948; to `CSc1nc(NC(C)C)nc(NC(C)C)n1`, 1.
The same measure, in the same setting: to `O=C(Nc1ccc(F)cc1F)c1cccnc1Oc1cccc(C(F)(F)F)c1` belongs 0.987.
Still for that read-out and setting: to `O=C(CCCN1CCC2(CC1)C(=O)NCN2c1ccccc1)c1ccc(F)cc1` [Spiperone] belongs 1.04.
In the case of `CCOCN(C(=O)CCl)c1c(C)cccc1CC`, the “fold change of 2-Phenylethylamine concentration” value was 1.02.
Take `ClC1C(Cl)C(Cl)C(Cl)C(Cl)C1Cl` (centres undefined): the “fold change of 2-Phenylethylamine concentration” value was 0.979.
As to `CCSC(C)CC1CC(=O)C(/C(CC)=N/OC/C=C/Cl)=C(O)C1` (mixture of isomers), the “fold change of 2-Phenylethylamine concentration” value was 0.99.
As to `O=P1(N(CCCl)CCCl)NCCCO1` (centres undefined) [Cyclophosphamide], the “fold change of 2-Phenylethylamine concentration” value is 1.03.
Same read-out and setting: to `CN1[C@@H]2C[C@@H](OC(=O)[C@H](CO)c3ccccc3)C[C@H]1[C@@H]1O[C@@H]12` [Scopolamine hydrochloride] belongs 1.12; to `COP(=S)(OC)SCN1C(=O)c2ccccc2C1=O`, 1.
Turning to `CC(C)N(C)S(=O)(=O)NC(=O)c1cc(-n2c(=O)cc(C(F)(F)F)n(C)c2=O)c(F)cc1Cl`, the “fold change of 2-Phenylethylamine concentration” value was 0.819.
The same measure, in the same setting: to `CN/C(=N/CC1CCOC1)N[N+](=O)[O-]` (centres undefined) belongs 0.994; to `CC(=O)O[C@H]1C[C@H](O[C@H]2[C@@H](O)C[C@H](O[C@H]3[C@@H](O)C[C@H](O[C@H]4CC[C@@]5(C)[C@H](CC[C@@H]6[C@@H]5C[C@@H](O)[C@]5(C)[C@@H](C7=CC(=O)OC7)CC[C@]65O)C4)O[C@@H]3C)O[C@@H]2C)O[C@H](C)[C@H]1O[C@@H]1O[C@H](CO)[C@@H](O)[C@H](O)[C@H]1O` [Lanatoside C], 1.1.
For the compound `NC(=O)C[S+]([O-])C(c1ccccc1)c1ccccc1` (centres undefined) [Modafinil], the “fold change of 2-Phenylethylamine concentration” value is 1.06.
The same measure, in the same setting: next, `CCn1cc(C(=O)O)c(=O)c2cc3c(cc21)OCO3` [Oxolinic acid]: 0.959; `c1ccc2c(c1)cc1ccc3cccc4ccc2c1c34` [Benzo[a]pyrene]: 1.04; `CCNC(=O)NC(=O)/C(C#N)=N/OC`: 1.02.
For `CNC(=O)Oc1ccc2c(c1)[C@]1(C)CCN(C)[C@@H]1N2C` [Eserine hemisulfate salt], the “fold change of 2-Phenylethylamine concentration” value was 1.05.
On the same count and under the same terms, next, `Oc1ccc2c3c1O[C@H]1[C@@H](O)CC[C@@]4(O)[C@@H](C2)N(CC2CCC2)CC[C@]314` [Nalbuphine hydrochloride]: 0.922; `CON(C)C(=O)Nc1ccc(Cl)c(Cl)c1`: 0.976.
For the compound `C=CC(N)=O` [Acrylamide], the “fold change of 2-Phenylethylamine concentration” value was 1.03.
Take `Nc1ccncc1` [Dalfampridine]: the “fold change of 2-Phenylethylamine concentration” value was 0.991.
As for `CC(=O)O[C@H]1C[C@@H]2CC[C@@H]3[C@H](CC[C@@]4(C)[C@H]3C[C@H]([N+]3(C)CCCCC3)[C@@H]4OC(C)=O)[C@@]2(C)C[C@@H]1[N+]1(C)CCCCC1` [Pancuronium bromide], the “fold change of 2-Phenylethylamine concentration” value is 1.08.
Same read-out and setting: to `CC(C)(C)C(O)(CCc1ccc(Cl)cc1)Cn1cncn1` (centres undefined) belongs 1.15; to `CCNC1(c2cccs2)CCCCC1=O` (centres undefined) [Tiletamine hydrochloride], 1.
Consider `COc1ccc(OC)c(C(O)C(C)N)c1` (centres undefined) [Methoxamine hydrochloride], for which the “fold change of 2-Phenylethylamine concentration” value is 0.165 (active).
